# USP28 inh: inhibitors of human USP28 deubiquitinase; Q96RU2; purified USP28, Ub-rhodamine cleavage fluorescence, 30 min; inhibition, % at 25 µM; 47,000 compounds, 3% hits
# USP17 block: human USP17-like deubiquitinase inhibition; A8MUK1; purified USP17, Ub-rhodamine cleavage fluorescence, 3 h; inhibition, % at 50 µM; 47,000 compounds, 6.5% hits; AID 1645855
# USP30 inh: human USP30 deubiquitinase inhibition; Q70CQ3; inhibition, % at 25 µM; purified USP30, Ub-rhodamine cleavage fluorescence; AID 1645860; 47,000 compounds, 5.3% hits
# Target sequence (Q70CQ3 whole entry, looked up): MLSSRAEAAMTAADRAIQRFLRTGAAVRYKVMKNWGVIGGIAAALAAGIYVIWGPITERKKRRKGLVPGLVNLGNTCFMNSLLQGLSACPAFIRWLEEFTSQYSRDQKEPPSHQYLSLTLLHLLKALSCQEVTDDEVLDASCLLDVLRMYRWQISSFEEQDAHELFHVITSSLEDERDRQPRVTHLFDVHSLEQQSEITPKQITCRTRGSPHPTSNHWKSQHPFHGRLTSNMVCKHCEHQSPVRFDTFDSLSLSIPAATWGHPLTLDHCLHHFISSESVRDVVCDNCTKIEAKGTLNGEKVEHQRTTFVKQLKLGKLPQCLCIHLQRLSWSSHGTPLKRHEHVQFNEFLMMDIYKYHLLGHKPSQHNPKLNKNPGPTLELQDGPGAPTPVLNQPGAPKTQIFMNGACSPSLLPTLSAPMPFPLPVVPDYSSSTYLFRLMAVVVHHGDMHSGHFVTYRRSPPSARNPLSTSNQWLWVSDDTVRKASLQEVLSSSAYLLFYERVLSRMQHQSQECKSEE
# OTUD3 block: human OTUD3 deubiquitinase inhibition; purified OTUD3, Ub-rhodamine fluorescence, 2 h; Q5T2D3; AID 1645858; inhibition, % at 25 µM; 47,000 compounds, 0.7% hits
# Numbers stand for hits; i = inactive; nt = no result given. The list is not random: actives were taken first. Their share in the collection is about 12%. Cut-off read from the data, not from the text of the source: active = inhibition above about 30%; inactive = the rest.
SMILES,USP28 inh,USP17 block,USP30 inh,OTUD3 block
COc1cccc(-c2cc(C(=O)Nc3ccccc3)[nH]n2)c1,i,39,35,i
Cn1ccc2ccn(CC(=O)NCc3ccc(Cl)cc3)c(=O)c21,i,i,i,i
CN(C)C(=O)CNC(=O)c1ccc2onc(-c3coc(-c4ccccc4)n3)c2c1,i,42,i,i
O=C(CCc1c[nH]c2ccccc12)Nc1ccc(N2CCOCC2)cc1,62,60,33,i
COc1ccc(NC(=O)c2ccccc2-c2nc(-c3ccc(Cl)cc3)no2)cc1OC,i,i,i,i
CC(NC(=O)c1ccccc1)c1nc2ccccc2[nH]1 (centres undefined),nt,i,nt,i
Cc1c(CNCCc2c[nH]c3ccccc23)c(C(=O)O)c(C)n1Cc1cccc(Cl)c1,i,i,i,i
Cc1cc2oc(=O)cc(COC(=O)c3ccc4[nH]c(C)c(C)c4c3)c2cc1Cl,i,45.9,i,i
Cc1occ2c1C(=O)c1c(O)ccc(O)c1C2,89.2,94.8,57.5,93.6
O=C(Nc1cccc(N2CCCS2(=O)=O)c1)c1cccc(C(F)(F)F)c1,i,i,i,i
COc1ccc(C(=O)Nc2ccc3c(c2)N(C(=O)C2CC2)CCC3)cc1OC,33,i,i,i
CSc1cccc(NC(=O)c2cc(-c3cccnc3)n[nH]2)c1,53,79,65,i
O=c1c2cnc(N3CCCCC3)nc2ccn1CCc1ccccc1,i,85.1,i,i
O=c1[nH]c(C2CCN(S(=O)(=O)c3ccc(S(=O)(=O)NC4CC4)cc3)CC2)nc2c1nnn2Cc1ccccc1,i,33,39,i
Cc1nc2cc(-c3noc(-c4cccc5[nH]ccc45)n3)ccc2o1,42,36,i,i
C[C@H]1CN(C(=O)NCc2cccc(F)c2)C[C@@H]1c1nc(-c2cccnc2)no1,i,i,i,i
Cc1ccc2c(c1)C(=O)CC1(CCN(C(=O)c3cc(F)cc(F)c3)CC1)O2,i,i,i,i
Cc1ccc2nc(N3CCc4ccccc4C3)c3nncn3c2c1,34,59,i,i
Cc1ccc2cc(CN(CCCO)C(=O)c3ccc(Cl)cc3)c(=O)[nH]c2c1C,i,i,i,i
CC1(C(=O)NCc2ccc(F)cc2)Cn2nc(-c3ccco3)cc2C(=O)N1c1ccc2c(c1)OCCO2 (centres undefined),35,37,i,i
CCn1c(=O)[nH]c2cc(-c3nc(-c4cccc(C)c4)no3)ccc2c1=O,i,i,i,i
COc1ccc(-c2noc([C@@H]3C[C@H](NC(=O)c4ccccc4)CN3C)n2)cc1,i,i,i,i
O=C(Cn1ccc2ccn(Cc3ccccc3)c2c1=O)Nc1cccc(F)c1,i,49,i,i
CNC(=O)c1cc2nc(N(C)C)n(-c3ccc(OC)cc3)c2s1,i,46,i,i
Cc1cccc(Nc2cc(C3CCN(C(=O)c4cncnc4)CC3)ccn2)n1,i,i,32,i
SMILES,USP28 inh,USP17 block,USP30 inh,OTUD3 block
Cc1noc(C)c1C1CCCN1S(=O)(=O)c1cc(F)ccc1F (centres undefined),i,i,i,i
Cc1ccc(-n2ncc(C(=O)NCc3cccnc3)c2C2CCNCC2)cc1,i,i,i,i
O=C(Nc1cccc(F)c1)c1ncn2c1CNS(=O)(=O)c1ccccc1-2,i,i,i,i
Cc1ccc(NC(=O)Cn2cnc(S(=O)(=O)N3CCCC3)c2)c(C)c1,i,i,i,i
N#Cc1cc(-c2ccc(Cl)cc2)cnc1Oc1ccc(F)cc1F,i,i,i,i
COc1ccc(NC(=O)c2nnc(C(=O)NCc3ccccc3F)s2)cc1,i,i,i,i
Oc1ccccc1CN1CCC(O)(c2cccnc2F)CC1,i,i,i,i
CCOc1ccccc1C(=O)Nc1ccc2c(c1)Sc1ncccc1C(=O)N2C,40,53,i,i
O=C(c1cnco1)N1CCCCC1c1ncc(Cc2ccc(Cl)cc2)o1 (centres undefined),i,i,i,i
CCOC(=O)C1CCN(c2c(S(=O)(=O)c3ccc(C)c(C)c3)cnc3ccc(F)cc23)CC1,i,i,i,i
O=C1Cc2ccccc2C(=O)N1c1ccc2c(c1)OCO2,36,66,i,i
Cc1ccccc1-n1nnc(C(=O)NCC2CCCO2)c1N (centres undefined),i,i,i,i
Cc1cc(NC(=O)CSc2nnc(CNC(=O)COc3ccc(Cl)cc3)o2)no1,i,i,i,i
Cc1cc(=O)n(CC(=O)Nc2ccccc2F)c(N2CCCCC2)n1,i,i,i,i
COc1c([C@H](CC(C)C)OC(C)=O)ccc2c1C(=O)OCc1cc(C)cc(O)c1O2,i,i,i,i
Fc1ccc(Cn2ccc(-c3cnc(-c4ccccc4)s3)n2)cc1,62,i,i,i
CCOC(=O)N1CCN(c2cc(C(C)C)nc3nc(-c4cccnc4)nn23)CC1,i,i,33,i
COc1cccc(C(=O)Nc2ccc3c(c2)N(C(C)=O)CCC3)c1,i,i,i,i
COc1ccc(C2NC3=NCN(CC4CCCO4)CN3c3nc4ccccc4n32)cc1OC (centres undefined),i,i,i,i
Cc1ccc(CNC(=O)c2cccc(N3C(=O)N4CCc5c([nH]c6ccccc56)[C@@]4(C)C3=O)c2)cc1,i,63.7,i,i
Cn1ccc2c(cc(C(=O)NCc3cccc(Cl)c3)n2C)c1=O,i,i,i,i
CCc1ccc(NC(=O)N2CC[C@@H]3CN(C)S(=O)(=O)[C@@H]3CC2)cc1,i,i,i,i
O=C(CCc1c[nH]c2ccccc12)OCC(=O)c1cc2c3c(c1)CC(=O)N3CCC2,nt,62.2,nt,i
Cc1ccc(S(=O)(=O)N2CCC(C(=O)OCC(=O)Nc3ccc(OC(F)(F)F)cc3)CC2)cc1C,i,30.7,42.6,i
CC(=O)C1=C(O)[C@]2(O)C(=O)c3c(c(C)c4ccc(C)c(O)c4c3O)C[C@H]2[C@@H](N)C1=O,61,60,i,67
SMILES,USP28 inh,USP17 block,USP30 inh,OTUD3 block
Cc1nn(C)c(C)c1CNC(=O)C1CCN(c2nnc3ccc(C(F)(F)F)cn23)CC1,37.8,i,i,i
O=C(c1ccccc1)c1cccc2c1NCC2,43,i,i,i
CCC[C@H]1O[C@@H]2CC(=O)O[C@@H]2C2=C1C(=O)c1c(O)cccc1C2=O,54.1,84.0,i,51.5
CC1CCN(CC2CCN(C(=O)Nc3ccc4c(c3)OCO4)CC2)CC1,i,i,i,i
CCCc1cc(N2CCCCC2)n2nc(-c3cccnc3)nc2n1,i,i,31,i
Cc1ccc(NC(=O)N2CCC3(CC2)COCCN(Cc2cccnc2)C3)cc1,i,i,i,i
O=C(/C=C/c1ccc(F)cc1)N1CCC(Cc2ccccc2)CC1,33,36,51,i
CN(C)S(=O)(=O)c1cccc(C(=O)Nc2nnc(C3CCCCC3)s2)c1,i,i,i,i
Cc1ccc(NC(=O)c2cc(-c3cccnc3)n(-c3ccccc3)n2)nc1,i,31.8,51.0,i
Cc1ccc(CNC(=O)c2cnc3sc4c(n3c2=O)CCC4)cc1,i,i,i,i
Cc1ccccc1CNC(=O)c1nnc(C(=O)Nc2ccc(F)cc2)s1,i,i,39,i
Cc1nc(SCC(=O)c2cc3ccccc3o2)c2oc3ccccc3c2n1,i,i,i,i
Cn1c(NC(=O)c2ccc(Cl)cc2)c(-c2ccccn2)c(=O)c2ccccc21,i,i,i,i
Cc1ccc(-n2cc(C(=O)N3CCN(c4ccccc4)CC3)nn2)cc1,i,40,44,i

# Compound activity: PubChem, Buhrlage Lab, Dana-Farber Cancer Institute and Novartis Institutes for BioMedical Research (Cambridge, Mass)
